We go through 23 compounds from PubChem BioAssay (Tox21).

A number with no mark means an inactive call. Records with an inconclusive call do not appear. Activity calls are given as the source filed them. Unless noted, calls come from the whole dose curve; as a rule, active = well fitted curve in the direction sought with a large enough effect in the repeat runs; inconclusive = weak or mixed curves; inactive = no such curve, though single readings can be large; an effect the other way counts as inactive or inconclusive.

Assay [1] is described as follows: qHTS assay for small molecule agonists of the p53 signaling pathway (AID 651631; calls by dose curve; note: nearly all actives have a fitted effect of over 15% in size; note: potency is the fitted concentration of half-maximal effect). In short, it runs like this: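 HCT-116 cells carrying a beta-lactamase reporter under p53 response elements were dosed with compound for 16 h at 37 °C. LiveBLAzer B/G FRET substrate was then added for 2 h at room temperature, and fluorescence intensity was read to detect pathway agonism.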
A general note: Quantitative high-throughput screening tests each substance at several concentrations.

Assay [2] can be described thus: qHTS assay for small molecules that induce genotoxicity in human embryonic kidney cells expressing luciferase-tagged ATAD5 (AID 651632). Note: nearly all actives have a fitted effect of over 15% in size. Summed up:
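Genotoxicity read-out via ATAD5-luciferase: HEK293T cells, 16 hr compound incubation at 37C, Amplite detection.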

A short description of assay [3]: qHTS assay for small molecule agonists of the p53 signaling pathway - cell viability (AID 651633; calls by dose curve; note: nearly all actives have a fitted effect of over 30% in size; note: potency is the fitted concentration of half-maximal effect). Summed up:
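Viability counter-read: CellTiter-Glo luminescence (30 min, room temperature) in the same p53RE-bla plates. These plates had been exposed to compounds for 16 h at 37 C.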

Assay [4] in a line: qHTS assay for small molecules that induce genotoxicity in human embryonic kidney cells expressing luciferase-tagged ATAD5 - cell viability (AID 651634; calls by dose curve; note: nearly all actives have a fitted effect of over 25% in size). Summed up:
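Live-cell protease activity (CellTiter-Fluor, fluorescence) indicates viability. HEK293T cells with luciferase-tagged ATAD5; 15.5 hr compound treatment at 37C.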

A short description of assay [5]: qHTS assay for small molecule disruptors of the mitochondrial membrane potential - cell viability (AID 720634; calls by dose curve;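 note: human HepG2 liver cancer cells; series mostly up to about 83 µM; nearly all actives have a fitted effect of over 20% in size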). In short, it runs like this: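 Human hepatoma HepG2 cells were treated for 1 hr with test chemicals, then given m-MPI dye and CellTiter-Glo. Cell viability reflects luminescence proportional to cellular ATP.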
Assay [6] can be described thus: qHTS assay for small molecule disruptors of the mitochondrial membrane potential (AID 720635). Note: potency is the fitted concentration of half-maximal effect. Summed up: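 Mitochondrial membrane potential tracked with Mito-MPS dye, red aggregates (ex 540/em 590 nm) against green monomers (ex 490/em 535 nm). Compound treatment 1 hr at 37C, dye 30 min in HepG2.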
A short description of assay [7]: qHTS assay to test for compound auto fluorescence at 590 nm (red) in HepG2 cells (AID 720674). In short, it runs like this:
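1 hr compound incubation on HepG2 cells, 37 C, 5% CO2; plate read ex 540 nm / em 590 nm; intensities reported as Rose Bengal sodium equivalents.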

The nature of assay [8]: qHTS assay to test for compound auto fluorescence at 535 nm (green) in HepG2 cells (AID 720675).
The nature of assay [9]: qHTS assay to test for compound auto fluorescence at 460 nm (blue) in HEK293 cells (AID 720678). Summed up:
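After cell attachment (4-5 hr, 37C), compounds were pinned onto HEK293 monolayers in 10% dialyzed FBS medium. The blue channel (405/460 nm) was read following overnight culture. Equivalency was calculated against triamterene.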

Assay [10] in a line: qHTS assay to test for compound auto fluorescence at 590 nm (red) in HEK293 cells (AID 720679). In short, it runs like this: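 Plates of HEK293 cells (10% dialyzed FBS) are treated with 23 nL compound or DMSO vehicle after a 4-5 hr attachment period, incubated overnight at 37C, and read for red fluorescence at 540/590nm.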
% is set by controls: 0 for no effect and ±100 for the full control effect.

Turning to `CC(C)(C(=O)c1cccnc1)c1cccnc1`, the Potency result in assay [1], in assay [2], in assay [3], in assay [4] and in assay [6] was “inactive” throughout. Moreover, in [5], the compound was classed as inactive. Also, in assay [7], the fluorescence, relative to Rose Bengal was -0.433% [at 18.6 µM]. Also, the fluorescence, % of fluorescein control in assay [8] was -0.0177% [at 18.6 µM]. Further, the fluorescence, % of triamterene in [9] was -0.0025% [at 18.6 µM]. For the same compound, in assay [10], the fluorescence, % of fluorescent control is -0.175% [at 18.6 µM].

With `Nc1ccc(NC(=O)c2ccc(N)cc2)cc1`, the Potency entry in [1], in assay [2], in assay [3], in assay [4] and in [9] was “inactive” each time. Further, the call in assay [5], in assay [7], in assay [8] and in assay [10] was inactive. Further, the Potency in assay [6] is 1.37 µM (active).

Turning to `CCC1CCC(CCC(=O)O)C1` (stereo not drawn), the Potency entry in [1], in assay [2], in assay [3], in assay [4], in assay [6] and in assay [9] was “inactive” each time. Moreover, the compound was classed as inactive in assay [5], in [7], in assay [8] and in [10].

`CC(=O)c1ccc[nH]1`: the Potency entry in assay [1], in [2], in [3], in assay [4], in [6] and in [9] was “inactive” throughout. For the same compound, the result in assay [5], in [7], in assay [8] and in [10] was inactive.

Regarding `CC(CO)(CO)C(=O)O`, the Potency result in [1], in assay [2], in assay [3], in [4], in [6] and in assay [9] was “inactive” each time. Moreover, the result in [5], in assay [7], in [8] and in [10] was inactive.

With `Nc1nc(-c2ccc([N+](=O)[O-])cc2)cs1`, the Potency result in assay [1], in assay [2], in assay [3], in [4] and in assay [9] was “inactive” in each case. The compound was classed as inactive in [5], in assay [7], in assay [8] and in assay [10]. In addition, the Potency in assay [6] was 3.1 µM (active).

As to `C1CCCCC1`, the Potency entry in [1], in [2], in assay [3], in assay [4], in assay [6] and in assay [9] was “inactive” each time. The compound was classed as inactive in assay [5], in assay [7], in [8] and in assay [10].

With `CCN(CC)CCNC(=O)c1cc(Cl)c(N)cc1OC`, the Potency result in [1], in assay [2], in assay [3], in assay [4], in assay [6] and in assay [9] was “inactive” throughout. The result in [5], in assay [7], in assay [8] and in assay [10] was inactive.

Turning to `CC(C)C(O)C(C)(C)CO` (stereo not drawn), the Potency entry in assay [1], in assay [2], in assay [3], in [4], in assay [6] and in [9] was “inactive” throughout. Further, the outcome in [5], in [8] and in [10] was inactive.

Consider `Cc1ccc(NC(=O)N(C)C)cc1NC(=O)N(C)C`, for which the Potency entry in assay [1], in assay [2], in assay [3], in assay [4], in assay [6] and in assay [9] was “inactive” in each case. Further, the compound was classed as inactive in assay [5], in assay [7], in [8] and in assay [10].

For `C=C(C)c1ccccc1`, the Potency entry in assay [1], in assay [2], in assay [3], in assay [4], in assay [6] and in [9] was “inactive” throughout. Further, the compound was classed as inactive in [5], in [7], in [8] and in assay [10].

Take `CC(C)Cc1ccc(CC(=O)O)cc1`: the Potency result in [1], in assay [2], in assay [3], in assay [4], in assay [6] and in assay [9] was “inactive” throughout. Moreover, the result in assay [5], in [8] and in assay [10] was inactive.

In the case of `CC[C@H]1OC(=O)[C@H](C)[C@@H](O[C@H]2C[C@@](C)(OC)[C@@H](O)[C@H](C)O2)[C@H](C)[C@@H](O[C@@H]2O[C@H](C)C[C@H](N(C)C)[C@H]2O)[C@](C)(O)C[C@@H](C)C(=O)[C@H](C)[C@@H](O)[C@]1(C)O`, the Potency result in [1], in assay [2], in [3], in assay [4], in [6] and in assay [9] was “inactive” throughout. Moreover, the compound was classed as inactive in assay [5], in [7], in [8] and in assay [10].

Take `ClC1=C(Cl)C1(Cl)Cl`: the Potency entry in assay [1], in assay [2], in [3], in assay [4], in assay [6] and in assay [9] was “inactive” throughout. Moreover, the call in [5], in [7], in assay [8] and in [10] was inactive.

For `CC(=O)OCC(C)C`, the Potency entry in assay [1], in assay [2], in assay [3], in [4], in [6] and in [9] was “inactive” in each case. Moreover, the call in assay [5], in assay [7], in assay [8] and in assay [10] was inactive.

With `CS(=O)(=O)c1ccc([C@@H](C[C@H]2CCC(=O)C2)C(=O)Nc2cnccn2)cc1Cl`, the Potency result in [1], in [2], in [3], in assay [4], in assay [6] and in assay [9] was “inactive” in each case. Besides, the compound was classed as inactive in assay [5], in assay [7], in assay [8] and in assay [10].

For the compound `CCC(=O)OCc1ccc(OC)cc1`, the Potency entry in [1], in [2], in assay [3], in [4], in assay [6] and in assay [9] was “inactive” in each case. The call in assay [5], in [7], in assay [8] and in assay [10] was inactive.

`COC(OC)OC`: the Potency result in assay [1], in assay [2], in assay [3], in [4], in assay [6] and in assay [9] was “inactive” each time. The compound was called inactive in assay [5], in assay [7], in [8] and in assay [10].

On to `Cc1ccc2nc(N)[nH]c(=O)c2c1Sc1ccncc1`, for which the results for the Potency in assay [1] and in [3] were 2.66 µM (active) and 1.88 µM (active), respectively. Also, the Potency result in assay [2], in assay [4], in [6] and in [9] was “inactive” in each case. The outcome in assay [5], in assay [7], in assay [8] and in [10] was inactive.

On to `CC(C)N=C=NC(C)C`, for which the Potency entry in [1], in assay [2], in assay [3], in assay [4], in assay [6] and in assay [9] was “inactive” throughout. Further, the outcome in assay [5], in assay [7], in assay [8] and in assay [10] was inactive.

`COC(=O)CC(C(C)=O)C(=O)OC` (stereo not drawn): the Potency result in assay [1], in [2], in assay [3], in assay [4], in assay [6] and in assay [9] was “inactive” in each case. Moreover, the call in assay [5], in assay [7], in [8] and in [10] was inactive.

As for `CCCCCCC(O)CCCCCCCCCCC(=O)OC` (stereo not drawn), the Potency entry in assay [1], in [2], in assay [3], in assay [4], in assay [6] and in [9] was “inactive” each time. Also, the outcome in assay [5], in [7], in [8] and in assay [10] was inactive.

Turning to `CC(C)(O)CCc1ccccc1`, the Potency entry in [1], in assay [2], in assay [3], in assay [4], in assay [6] and in [9] was “inactive” each time. Further, the compound was classed as inactive in assay [5], in assay [7], in assay [8] and in [10].
